Active and inactive are the calls of the source. The calls were made as follows: active = hit-call score of the fitted dose curve at least 0.9, where 1 is the maximum; inactive = score below 0.9.
Assays:
Details in all cases: mRNA level, 48 h; actives raise or lower the signal
[1] = read-out: Cytochrome P450 3A4 (Homo sapiens) (UniProt P08684); test: LTEA_HepaRG_CYP3A4: Life Technologies and Expression Analysis (LTEA) Assay for CYP3A4 using HepaRG (AID 2283487)
Summary of the method: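 Differentiated HepaRG cells in serum-free induction medium exposed in duplicate for 48 h to 8 half-log concentrations up to 100 uM in 0.5% DMSO. CYP3A4 mRNA measured by qRT-PCR normalized to ACTB, GAPDH and POLR2A; bidirectional fit versus DMSO.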

[2] = read-out: DNA damage-inducible transcript 3 (DDIT3), DDIT3 (gene 1649); test: LTEA_HepaRG_DDIT3: Life Technologies and Expression Analysis (LTEA) Assay for DNA damage-inducible transcript 3 (DDIT3) using HepaRG (AID 2283488)
Summary of the method: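 HepaRG plated 48 h, switched to serum-free induction medium, dosed 48 h (100 uM top, half-log, 8 pts, 0.5% DMSO, n=2); RNA isolated; DDIT3 by qRT-PCR; bidirectional curve fit vs DMSO.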

[3] = read-out: Pro-epidermal growth factor (Homo sapiens) (UniProt P01133); test: LTEA_HepaRG_EGF: Life Technologies and Expression Analysis (LTEA) Assay for Epidermal growth factor (EGF) using HepaRG (AID 2283489)
Summary of the method: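 Concentration-response mRNA assay: HepaRG cells dosed 48 h (max 100 uM, 0.5% DMSO), EGF measured by qRT-PCR and normalized to ACTB/GAPDH/POLR2A.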

[4] = read-out: Early growth response protein 1 (EGR1) transcription factor, EGR1 (gene 1958); test: LTEA_HepaRG_EGR1: Life Technologies and Expression Analysis (LTEA) Assay for Early growth response protein 1 (EGR1) transcription factor using HepaRG (AID 2283490)
Summary of the method: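 Differentiated human HepaRG cells in serum-free induction medium were exposed in duplicate for 48 h to eight concentrations (top 100 uM, half-log steps) in 0.5% DMSO. EGR1 mRNA was quantified by qRT-PCR, normalized to ACTB, GAPDH and POLR2A, and fitted bidirectionally versus DMSO.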

[5] = read-out: Ezrin (EZR), EZR (gene 7430); test: LTEA_HepaRG_EZR: Life Technologies and Expression Analysis (LTEA) Assay for Ezrin (EZR) using HepaRG (AID 2283491)
Summary of the method: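 Differentiated human HepaRG cells, 48 h after plating, were exposed in serum-free induction medium for 48 hours to eight half-log concentrations up to 100 uM in 0.5% DMSO. EZR mRNA was measured by TaqMan qRT-PCR, normalized to ACTB, GAPDH and POLR2A, and fitted bidirectionally against DMSO.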

[6] = read-out: Cytochrome P450 3A7 (Homo sapiens) (UniProt P24462); test: LTEA_HepaRG_CYP3A7: Life Technologies and Expression Analysis (LTEA) Assay for CYP3A7 using HepaRG (AID 2283492)
Summary of the method: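 qRT-PCR of CYP3A7 in HepaRG lysates after 48 h treatment; concentration-response (8 points, max 100 uM) analysed bidirectionally relative to 0.5% DMSO controls.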

CYP3A5 (gene 1577) = test: LTEA_HepaRG_CYP3A5: Life Technologies and Expression Analysis (LTEA) Assay for CYP3A5 using HepaRG (AID 2283493)
Summary of the method: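 HepaRG plated 48 h, switched to serum-free induction medium, chemicals added 48 h (max 100 uM, half-log, 0.5% DMSO). RNA isolated; CYP3A5 by TaqMan qRT-PCR. Gain/loss vs DMSO.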

[7] = read-out: Fatty Acid-Binding Protein 1 (FABP1), FABP1 (gene 2168); test: LTEA_HepaRG_FABP1: Life Technologies and Expression Analysis (LTEA) Assay for Fatty Acid-Binding Protein 1 (FABP1) using HepaRG (AID 2283494)
Summary of the method: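 Differentiated human HepaRG cells were exposed in duplicate for 48 h in serum-free induction medium to 8-point half-log concentration series topping at 100 uM in 0.5% DMSO. FABP1 mRNA measured by TaqMan qRT-PCR, normalized to ACTB/GAPDH/POLR2A; bidirectional fit versus DMSO.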

[8] = read-out: Cytochrome P450 4A22 (Homo sapiens) (UniProt Q5TCH4); test: LTEA_HepaRG_CYP4A22: Life Technologies and Expression Analysis (LTEA) Assay for Cytochrome P450 4A22 (CYP4A22) using HepaRG (AID 2283495)
Summary of the method: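 Concentration-response (8 points, max 100 uM, 0.5% DMSO) in human HepaRG liver cells after 48 h exposure. CYP4A22 mRNA by TaqMan qRT-PCR with housekeeping-gene normalization.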

[9] = read-out: Cytochrome P450 7A1 (Homo sapiens) (UniProt P22680); test: LTEA_HepaRG_CYP7A1: Life Technologies and Expression Analysis (LTEA) Assay for Cytochrome P450 7A1 (CYP7A1) using HepaRG (AID 2283496)
Summary of the method: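 HepaRG cells plated 48 h, then switched to serum-free induction medium and exposed in duplicate for 48 h to 8-point half-log series from 100 uM in 0.5% DMSO. CYP7A1 mRNA by qRT-PCR (TaqMan), normalized to ACTB/GAPDH/POLR2A; bidirectional fit versus DMSO.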

Measured: AC50

Sequence of Cytochrome P450 3A4 (Homo sapiens) (P08684 whole entry, looked up): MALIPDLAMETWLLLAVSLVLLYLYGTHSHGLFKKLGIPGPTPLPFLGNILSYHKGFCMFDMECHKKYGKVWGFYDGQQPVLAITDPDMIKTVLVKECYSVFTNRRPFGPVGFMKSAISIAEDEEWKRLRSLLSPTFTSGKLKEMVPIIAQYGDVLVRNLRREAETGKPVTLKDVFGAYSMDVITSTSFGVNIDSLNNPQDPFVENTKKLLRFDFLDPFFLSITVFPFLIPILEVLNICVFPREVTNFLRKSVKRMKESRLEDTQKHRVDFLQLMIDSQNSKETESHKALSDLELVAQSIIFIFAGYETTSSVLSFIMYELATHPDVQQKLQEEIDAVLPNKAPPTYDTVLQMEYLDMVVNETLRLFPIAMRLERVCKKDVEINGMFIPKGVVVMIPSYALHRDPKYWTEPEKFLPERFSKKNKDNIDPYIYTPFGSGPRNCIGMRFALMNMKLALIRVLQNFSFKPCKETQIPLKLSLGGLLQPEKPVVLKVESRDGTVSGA
Sequence of Cytochrome P450 3A7 (Homo sapiens) (P24462 whole entry, looked up): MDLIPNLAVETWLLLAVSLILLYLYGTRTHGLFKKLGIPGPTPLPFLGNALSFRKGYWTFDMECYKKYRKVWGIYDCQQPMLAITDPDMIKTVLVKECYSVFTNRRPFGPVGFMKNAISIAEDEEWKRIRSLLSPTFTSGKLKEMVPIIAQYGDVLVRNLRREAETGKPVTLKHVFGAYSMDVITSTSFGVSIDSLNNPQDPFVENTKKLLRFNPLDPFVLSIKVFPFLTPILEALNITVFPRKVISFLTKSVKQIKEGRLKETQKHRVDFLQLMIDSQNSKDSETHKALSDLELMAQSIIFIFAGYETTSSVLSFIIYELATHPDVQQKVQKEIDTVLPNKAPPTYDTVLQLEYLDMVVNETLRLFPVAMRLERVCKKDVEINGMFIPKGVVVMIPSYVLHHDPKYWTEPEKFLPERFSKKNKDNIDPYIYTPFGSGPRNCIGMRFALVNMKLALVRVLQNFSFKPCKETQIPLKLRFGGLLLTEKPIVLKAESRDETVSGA

COCC(C)O (stereo not given)
inactive: all assays above

OCCC(F)(F)C(F)(F)C(F)(F)C(F)(F)C(F)(F)C(F)(F)C(F)(F)C(F)(F)F
not listed: [5]
inactive: all other assays above

CCCCC(CC)COC(=O)CCCCC(=O)OCc1ccccc1 (stereo not given)
not listed: [5]
inactive: all other assays above

Oc1cc2ccccc2c2ccccc12
active: [9] 3.01 µM
inactive: all other assays above

C=C(C)C(=O)OCCC(F)(F)C(F)(F)C(F)(F)C(F)(F)C(F)(F)C(F)(F)F
inactive: all assays above

Cc1cc(C)c(O)c(C)c1
active: [1] 13.7 µM | [6] 7.49 µM
inactive: all other assays above

ClC1=C(Cl)C(Cl)(Cl)C(Cl)=C1Cl
not listed: [5]
inactive: all other assays above

CC(=O)NC1(c2cccc(F)c2)CCN(CC[C@@]2(c3ccc(Cl)c(Cl)c3)CN(c3ccccc3)C(=O)CO2)CC1
inactive: [3] | [7]
active: [1] 3.67 µM | [2] 41.5 µM | [4] 72.4 µM | [6] 4.05 µM | CYP3A5 (gene 1577) 75 µM | [8] 3.17 µM | [9] 38 µM

CN1CCC[C@H]1c1cccnc1
inactive: all assays above

CC(O)CO (stereo not given)
inactive: all assays above

CCCCC(CC)COC(=O)CCCCC(=O)OCC(CC)CCCC (stereo not given)
inactive: all assays above

CCN(CC)CCNc1ccc(CNC=O)c2sc3ccc(OC)cc3c(=O)c12
active: [1] 50 µM | [4] 88.2 µM | [5] 76.2 µM | [6] 3.36 µM | CYP3A5 (gene 1577) 50 µM | [7] 21.5 µM | [8] 25.7 µM | [9] 21.7 µM
inactive: [2] | [3]

Oc1cccc(O)c1
inactive: all assays above

CCc1nn(C2CCCCC2)c2cc(C3(C#N)CCC(C(=O)O)CC3)ccc12 (stereo not given)
active: [1] 82.2 µM | [2] 77.5 µM | [3] 50 µM | [4] 12.1 µM | [5] 0.313 µM | [6] 87.8 µM | [7] 88.2 µM | [8] 56.7 µM | [9] 63.3 µM
inactive: CYP3A5 (gene 1577)

CN1CCN(c2ccccc2/C=C2\SCCN(c3ccc(Cl)c(Cl)c3)C2=O)CC1
active: [2] 50 µM | [4] 83 µM | [7] 50 µM | [8] 15.8 µM | [9] 93.9 µM
inactive: [1] | [3] | [6] | CYP3A5 (gene 1577)

Reference: PubChem BioAssay (EPA / NIEHS)
